The campaign covered roughly 5,500 compounds. About 2,000 (36%) were called active. Not shown: some 18% with an inconclusive outcome. Cut-off read from the data, not from the text of the source: active = normalized growth mostly below about 0.91 (no sharp cut-off); inconclusive = no clear call, values can overlap the other calls; inactive = mostly above about 0.92. The list shows a part of the results.
Assay: chemical genetic growth profiling, strain panel (AID 1159580);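 note: tested at 20 µM; growth read once vehicle control cultures reached saturation at 30 °C; 1 = growth at the plate median or of vehicle wells; lower values mean less growth of the strain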
Conditions: growth OD

Measured: normalized growth

CC1(C)S[C@@H]2[C@H](NC(=O)COc3ccccc3)C(=O)N2[C@H]1C(=O)O
inactive: S. cerevisiae deletion strains, locus YJR075W, strain HOC1, hits give low values 1 | S. cerevisiae deletion strains, locus YKL009W, strain mrt4, hits give low values 1.03 | S. cerevisiae deletion strains, locus YKL068W, hits give low values 1.02 | S. cerevisiae deletion strains, locus YKL085W, strain MDH1 (second series), hits give low values 1.01 | S. cerevisiae deletion strains, locus YKL085W, strain MDH1, hits give low values 1.01 | S. cerevisiae deletion strains, locus YKL160W, strain elf1, hits give low values 0.977 | S. cerevisiae deletion strains, locus YKL190W, strain CNB1, hits give low values 0.992 | S. cerevisiae deletion strains, locus YKR001C, strain vps1, hits give low values 1.03 | S. cerevisiae deletion strains, locus YKR026C, strain gcn3, hits give low values 0.983 | S. cerevisiae deletion strains, locus YKR091W, strain srl3, hits give low values 0.991 | S. cerevisiae deletion strains, locus YLL001W, strain dnm1, hits give low values 0.935 | S. cerevisiae deletion strains, locus YLL026W, hits give low values 0.983 | S. cerevisiae deletion strains, locus YLL041C, strain sdh2, hits give low values 0.999 | S. cerevisiae deletion strains, locus YLR027C, strain aat2, hits give low values 0.973 | S. cerevisiae deletion strains, locus YLR039C, strain RIC1, hits give low values 1.04 | S. cerevisiae deletion strains, locus YLR058C, strain SHM2, hits give low values 1 | S. cerevisiae deletion strains, locus YLR102C, strain apc9, hits give low values 1.02 | S. cerevisiae deletion strains, locus YLR113W, strain HOG1, hits give low values 0.994 | S. cerevisiae deletion strains, locus YLR221C, strain rsa3, hits give low values 1.01 | S. cerevisiae deletion strains, locus YLR258W, strain gsy2, hits give low values 0.999 | S. cerevisiae deletion strains, locus YLR262C, strain YPT6 (second series), hits give low values 0.968 | S. cerevisiae deletion strains, locus YLR262C, strain YPT6, hits give low values 1.04 | S. cerevisiae deletion strains, locus YLR268W, strain sec22, hits give low values 1.03 | S. cerevisiae deletion strains, locus YLR320W, strain mms22, hits give low values 0.99 | S. cerevisiae deletion strains, locus YLR330W, strain CHS5, hits give low values 1 | S. cerevisiae deletion strains, locus YLR342W, strain FKS1 (second series), hits give low values 0.976 | S. cerevisiae deletion strains, locus YLR342W, strain FKS1, hits give low values 0.975 | S. cerevisiae deletion strains, locus YLR357W, strain rsc2, hits give low values 0.992 | S. cerevisiae deletion strains, locus YLR370C, strain arc18, hits give low values 1 | S. cerevisiae deletion strains, locus YLR371W, strain rom2, hits give low values 1.02 | S. cerevisiae deletion strains, locus YLR384C, strain iki3, hits give low values 0.98 | S. cerevisiae deletion strains, locus YLR418C, strain cdc73, hits give low values 1.06 | S. cerevisiae deletion strains, locus YML016C, strain PPZ1, hits give low values 1.01 | S. cerevisiae deletion strains, locus YML032C, strain rad52, hits give low values 1.04 | S. cerevisiae deletion strains, locus YML120C, strain ndi1, hits give low values 0.995 | S. cerevisiae deletion strains, locus YML124C, strain tub3, hits give low values 1.03 | S. cerevisiae deletion strains, locus YMR058W, strain fet3, hits give low values 0.988 | S. cerevisiae deletion strains, locus YMR078C, strain ctf18, hits give low values 1.02 | S. cerevisiae deletion strains, locus YMR125W, strain sto1, hits give low values 1.01 | S. cerevisiae deletion strains, locus YMR129W, hits give low values 0.998 | S. cerevisiae deletion strains, locus YMR205C, strain PFK2, hits give low values 0.994 | S. cerevisiae deletion strains, locus YMR223W, strain ubp8, hits give low values 1.02 | S. cerevisiae deletion strains, locus YMR231W, strain pep5, hits give low values 1.01 | S. cerevisiae deletion strains, locus YMR263W, strain SAP30, hits give low values 1 | S. cerevisiae deletion strains, locus YMR307W, strain GAS1, hits give low values 0.989 | S. cerevisiae deletion strains, locus YNL067W, strain RPL9B, hits give low values 1.01 | S. cerevisiae deletion strains, locus YNL071W, strain lat1, hits give low values 1 | S. cerevisiae deletion strains, locus YNL128W, strain TEP1, hits give low values 1.01 | S. cerevisiae deletion strains, locus YNL153C, strain GIM3, hits give low values 1 | S. cerevisiae deletion strains, locus YNL183C, strain NPR1, hits give low values 0.937 | S. cerevisiae deletion strains, locus YNL209W, strain ssb2, hits give low values 1 | S. cerevisiae deletion strains, locus YNL233W, strain BNI4, hits give low values 1.01 | S. cerevisiae deletion strains, locus YNL248C, strain rpa49, hits give low values 1.03 | S. cerevisiae deletion strains, locus YNL250W, strain rad50, hits give low values 1.03 | S. cerevisiae deletion strains, locus YNL271C, strain bni1, hits give low values 1.02 | S. cerevisiae deletion strains, locus YNL298W, strain CLA4, hits give low values 1.04 | S. cerevisiae deletion strains, locus YNL307C, strain MCK1, hits give low values 1.03 | S. cerevisiae deletion strains, locus YNL322C, strain KRE1 (second series), hits give low values 0.997 | S. cerevisiae deletion strains, locus YNL322C, strain KRE1, hits give low values 1 | S. cerevisiae deletion strains, locus YNR049C, strain mso1, hits give low values 0.994 | S. cerevisiae deletion strains, locus YNR052C, strain pop2, hits give low values 1.01 | S. cerevisiae deletion strains, locus YOL006C, strain TOP1, hits give low values 1.05 | S. cerevisiae deletion strains, locus YOL012C, strain htz1 1.38 | S. cerevisiae deletion strains, locus YOL147C, strain pex11, hits give low values 1.02 | S. cerevisiae deletion strains, locus YOR001W, strain rrp6, hits give low values 0.983 | S. cerevisiae deletion strains, locus YOR061W, strain CKA2, hits give low values 1.02 | S. cerevisiae deletion strains, locus YOR069W, strain VPS5, hits give low values 1 | S. cerevisiae deletion strains, locus YOR070C, strain gyp1, hits give low values 1 | S. cerevisiae deletion strains, locus YOR080W, strain dia2, hits give low values 0.986 | S. cerevisiae deletion strains, locus YOR083W, strain WHI5, hits give low values 0.954 | S. cerevisiae deletion strains, locus YOR106W, strain vam3, hits give low values 0.963 | S. cerevisiae deletion strains, locus YOR136W, strain idh2, hits give low values 1.03 | S. cerevisiae deletion strains, locus YOR144C, strain elg1, hits give low values 1.02 | S. cerevisiae deletion strains, locus YOR184W, strain ser1, hits give low values 1.04 | S. cerevisiae deletion strains, locus YOR231W, strain MKK1, hits give low values 1.02 | S. cerevisiae deletion strains, locus YOR265W, strain rbl2, hits give low values 1 | S. cerevisiae deletion strains, locus YOR270C, strain vph1, hits give low values 1.01 | S. cerevisiae deletion strains, locus YOR290C, strain snf2, hits give low values 1.01 | S. cerevisiae deletion strains, locus YOR316C, strain cot1, hits give low values 1.02 | S. cerevisiae deletion strains, locus YPL051W, strain arl3, hits give low values 0.982 | S. cerevisiae deletion strains, locus YPL055C, strain LGE1, hits give low values 1.01 | S. cerevisiae deletion strains, locus YPL078C, strain atp4, hits give low values 0.955 | S. cerevisiae deletion strains, locus YPL106C, strain sse1, hits give low values 0.998 | S. cerevisiae deletion strains, locus YPL240C, strain hsp82, hits give low values 1 | S. cerevisiae deletion strains, locus YPL241C, strain CIN2, hits give low values 1 | S. cerevisiae deletion strains, locus YPL256C, strain CLN2, hits give low values 0.968 | S. cerevisiae deletion strains, locus YPR119W, strain clb2, hits give low values 1.02 | S. cerevisiae deletion strains, locus YPR141C, strain kar3, hits give low values 1.03 | S. cerevisiae deletion strains, locus YPR163C, strain tif3, hits give low values 1.04 | S. cerevisiae deletion strains, locus YPR167C, strain met16, hits give low values 1.02 | S. cerevisiae deletion strains, strain wtn01, hits give low values 1.02 | S. cerevisiae strains, strain wild type, hits give low values 1.01

From PubChem BioAssay AID1159580 (chemical genetic matrix, 2015)
